Source: PubChem BioAssay (National Center for Advancing Translational Sciences (NCATS))
Only some compounds are listed: those with a hit (about 7% of all), similar ones and a draw of the others.
JMJD2A Tudor: qHTS Assay for Inhibitors of JMJD2A-Tudor Domain; Lysine-specific demethylase 4A (Homo sapiens), O75164; AlphaScreen JMJD2A-Tudor / H3K4me3 peptide binding; Potency, µM (series often up to 114 µM), inactives show top-dose activity change, negative = inhibition, actives largely listed as inhibitors; 390,000 tested, 4.4% active; note: potency is the fitted concentration of half-maximal effect; % is set by controls: 0 for no effect and ±100 for the full control effect; nearly all actives have a fitted effect of over 50% in size
HP1b chromo inh: HTS for Inhibitors of HP1-beta Chromodomain Interactions with Methylated Histone Tails; Potency, µM (titrated, usually from 114 µM), inactives show at the highest dose activity change, negative = inhibition, actives largely listed as inhibitors; AID 540317, 2011; AlphaScreen HP1-beta / biotin-H3K9me3 peptide binding; 390,000 tested, 0.56% active; Chromobox protein homolog 1 (Homo sapiens), P83916; note: potency is the fitted concentration of half-maximal effect; nearly all actives have a fitted effect of over 70% in size
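HP1-beta protein (50 nM final) preincubated 30 min at room temperature with biotinylated H3(1-18)K9me3 peptide (50 nM) in PBS pH 7.4, 0.01% Tween-20, then compound added for 30 min. AlphaScreen streptavidin donor/nickel chelate acceptor beads (10 ug/mL final), 30 min dark, luminescence read.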
PLK1 PBD inh: qHTS for Inhibitors of PLK1-PDB (polo-like kinase 1 - polo-box domain): Primary Screen; 360,000 tested, 2.8% active; Plk1 PBD binding of FITC phosphopeptide, fluorescence polarization; Potency, µM, without a hit: max response, negative = inhibition, actives largely listed as inhibitors; note: potency is the fitted concentration of half-maximal effect; series mostly up to about 57 µM; % is set by controls: 0 for no effect and ±100 for the full control effect; nearly all actives have a fitted effect of over 65% in size
Target sequence (P53350 whole entry, looked up, the tested form may be a part): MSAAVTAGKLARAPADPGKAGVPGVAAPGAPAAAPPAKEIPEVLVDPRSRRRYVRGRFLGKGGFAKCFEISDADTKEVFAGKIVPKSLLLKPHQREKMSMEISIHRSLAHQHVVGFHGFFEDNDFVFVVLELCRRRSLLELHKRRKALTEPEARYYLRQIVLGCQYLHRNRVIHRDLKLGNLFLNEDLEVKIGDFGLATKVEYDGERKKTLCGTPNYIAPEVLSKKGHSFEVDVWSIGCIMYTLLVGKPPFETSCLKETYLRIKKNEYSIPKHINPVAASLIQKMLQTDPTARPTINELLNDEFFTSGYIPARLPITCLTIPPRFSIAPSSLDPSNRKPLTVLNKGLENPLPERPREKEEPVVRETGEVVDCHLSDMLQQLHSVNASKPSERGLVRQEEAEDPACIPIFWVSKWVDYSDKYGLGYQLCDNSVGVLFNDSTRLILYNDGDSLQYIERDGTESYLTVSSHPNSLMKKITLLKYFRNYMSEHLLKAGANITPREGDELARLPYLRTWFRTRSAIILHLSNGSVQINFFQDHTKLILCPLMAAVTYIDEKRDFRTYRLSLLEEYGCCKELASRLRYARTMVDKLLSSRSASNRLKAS
PI5P4K alpha inh: qHTS for Inhibitors of phosphatidylinositol 5-phosphate 4-kinase (PI5P4K); Phosphatidylinositol 5-phosphate 4-kinase type-2 alpha (Homo sapiens), P48426; PI5P4Kalpha enzyme, ADP-Glo luminescence, 60 min; stronger effect = lower value; max response, %; 330,000 tested, 1.2% active; AID 652105, 2013; active = max response of -50% or lower; inconclusive = between -30% and -50%; inactive = -30% or higher; note: value at the top dose of about 77 µM; % is set by controls: 0 for no effect and ±100 for the full control effect
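Single end-point luminescence (ADP-Glo) quantified ADP from PI5P4Kalpha turnover; ATP 5 microM final, 1 h at RT, 0.1% CHAPS and 0.28 mM EGTA in HEPES pH 7.4.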
KAT2A inh: qHTS Assay for Inhibitors of GCN5L2. 390,000 tested, 0.21% active. GCN5L2 HAT assay, ThioGlo1 CoA-SH fluorescence. Potency, µM (titrated, usually from 58.9 µM), inactives show at the highest dose activity change, negative = inhibition, most hits filed as inhibitors. Histone acetyltransferase KAT2A (Homo sapiens), Q92830; note: potency is the fitted concentration of half-maximal effect; % is set by controls: 0 for no effect and ±100 for the full control effect
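GCN5L2 (20nM final) in 50mM HEPES, 0.1mM EDTA pH 7.5, 0.01% Tween-20 was preincubated 15 min at room temperature with compound, then given ThioGlo1 (50uM), H3(1-25) peptide (75uM) and acetyl-CoA (70uM); CoA-thiol fluorescence (Ex340/Em540) was read at 0 and 20 min.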
BAZ2B block: qHTS Assay for Inhibitors of BAZ2B; AlphaScreen BAZ2B-H3K14Ac peptide displacement; Potency, µM (top dose mostly 114 µM), for the others: top-dose activity change, negative = inhibition, most hits filed as inhibitors; 360,000 tested, 4.4% active; note: potency is the fitted concentration of half-maximal effect; % is set by controls: 0 for no effect and ±100 for the full control effect; nearly all actives have a fitted effect of over 60% in size
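Protein-peptide AlphaScreen: BAZ2B 50 nM, b-H3K14Ac 50 nM, 1x PBS pH 7.4 + 0.01% Tween-20. Preincubation 30 min RT; cpd 30 min RT (top 110 uM); beads 20 min RT, light-protected.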
The depositor's hits bear a star; u = inconclusive; x = no result shown; [ ] = dose if it differs, or a comment. Unless noted, calls come from the whole dose curve; as a rule, active = well fitted curve in the direction sought with a large enough effect; inconclusive = small, poorly fitted or top-dose-only effect, or another doubt; inactive = no such curve, though single readings can be large; an effect the other way counts as inactive or inconclusive.

SMILES	JMJD2A Tudor	HP1b chromo inh	PLK1 PBD inh	PI5P4K alpha inh	KAT2A inh	BAZ2B block
C[N+]1(C)[C@@H]2CC[C@H]1CC(OC(=O)C(c1ccccc1)c1ccccc1)C2 (stereo partly specified)	u	31.0%	21.2µM*	-5.4	-2.6%	-17.8%
CCC(CC)NCc1c[nH]c2ccccc12	22.4µM*	-29.6%	u	-9.4	1.6%	79.4µM*
O=c1[nH]c(=S)[nH]c(O)c1N=Nc1ccc(SC(F)F)cc1	-25.0%	-22.6%	10.6µM*	-57.1*	-19.2%	-30.6%
CC(C)Oc1ccc(C(=O)Nc2ccc3c(c2)CCCN3C(=O)c2cccs2)cc1	u	-14.5%	x	x	-15.3%	-13.7%
Cc1cccc(N2CCN(C(=O)c3ccc(CNc4c(N5CCC(C)CC5)c(=O)c4=O)cc3)CC2)c1C	-23.2%	-9.8%	-7.0%	1.5	-1.2%	u
C[N+]1(C)[C@@H]2CC(OC(=O)[C@H](CO)c3ccccc3)C[C@H]1[C@@H]1O[C@@H]12 (stereo partly specified)	-7.9%	5.8%	-14.0%	3.0	0.8%	-13.8%
CC(C)(C)c1ccc(C(=O)NCCN2CCOCC2)cc1	-15.7%	44.0%	-4.0%	1.7	x	x
Cc1ccc(/C=C2/C(=O)NC(=O)N(CCc3ccc(F)cc3)C2=O)o1	-23.4%	23.4%	0.844µM*	-67.4*	-14.3%	-29.6%
Cc1cccc(-n2c(O)c(C=Nc3ccc(Br)cn3)c(=O)[nH]c2=O)c1	10µM*	11.0%	5.97µM*	-25.7	-7.1%	1.0%
O=[N+]([O-])c1ccc(-c2ccc(C=Nc3cccc4ccccc34)o2)cc1	15.8µM*	u	-12.1%	x	-5.1%	39.8µM*
CCCCC(C#N)(Cn1cncn1)c1ccc(Cl)cc1 (stereo unspecified)	x	x	x	x	-11.6%	x
O=C1NC(=S)NC(=O)C1=Cc1ccc2c(c1)CCN2CCCCl	7.94µM*	u	2.67µM*	-92.3*	3.3%	25.1µM*
S=C(S)N1CCCC1	-13.1%	11.1%	u	-0.7	-21.7%	12.4%
Cc1cc(C)cc(N2C(=O)/C(=C\c3ccc(N4CCN(C)CC4)o3)C(=O)NC2=S)c1	-32.4%	u	118.9%	-8.8	4.0%	35.5µM*
c1cc2cc(c1)C[n+]1ccc(c3ccccc31)NCc1ccc(cc1)CNc1cc[n+](c3ccccc13)C2	x	x	x	x	11.7%	x
CN1CCC2(CC1)C(C#N)=C(N)NC(S)=C2C#N	3.98µM*	-17.0%	u	u	-5.1%	u
CCC1(CC)CCNC1=O	x	x	x	x	1.4%	x
CC[C@H]1CN(C)C[C@@]2(C(=O)OC)Cc3c([nH]c4ccccc34)C(=O)C[C@@H]12	-7.5%	27.1%	1.7%	7.6	x	x
O=c1[nH]c(=S)[nH]c(O)c1N=Nc1ccc(S(=O)(=O)N2CCc3ccccc32)cc1	-24.6%	-15.7%	0.0%	-57.9*	-18.4%	-35.5%
CC(C)n1c(=O)c(C=Nc2ccc(Cl)cc2)c(O)n(Cc2ccco2)c1=O	x	x	x	x	-6.0%	-6.2%
CC[C@H]1CC2CN3CCc4c([nH]c5cc(OC)ccc45)[C@](C(=O)OC)(C2)[C@H]13	39.8µM*	-27.5%	-0.7%	2.4	x	x
COC(=O)C1=C(c2ccccc2OCc2ccccc2)C[C@@H]2CC[C@H]1N2C(=O)NCc1ccc(Cl)cc1	-14.8%	28.7%	-0.4%	19.9	-4.0%	-5.1%
Cc1ccc(-n2c(O)c(/C=N/N3CCOCC3)c(=O)[nH]c2=S)cc1	u	20.6%	-7.7%	-11.6	32.7%	u
CC1=C2C(=O)C3C(CC=C4C[C@@H](O)CC[C@@]43C)[C@@H]2CC[C@]12O[C@@H]1C[C@H](C)CN[C@H]1C2C (stereo partly specified)	x	x	x	x	31.1%	x
CCN(CC)C(=O)Cn1cc(S(=O)(=O)CC(=O)NCc2ccc(C)cc2)c2ccccc21	-2.7%	45.6%	4.2%	-5.3	x	x
